This note sets out measurements from PubChem BioAssay.

Values without a mark were called inactive.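 How the source made its calls: active means mean z-score across replicates of 1.96 or higher in either the MELAS or the Rieske mutant cell line; inactive means the rest.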

The test in a line: survival rescue of mitochondrial mutant cells in low glucose, primary screen, MELAS cybrids, Rieske KO mouse fibroblasts, CellTiter-Glo (AID 1508586).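 Further: test concentration not given here; z relative to plate mean and SD of compound and empty wells.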 The note with it: MELAS cybrid survival, CellTiter-Glo 48 h, stronger effect = higher value. For orientation: ATP-based viability assays read luminescence as a measure of living cells.
In the case of `CCOc1ccccc1O[C@@H](c1ccccc1)[C@H]1CNCCO1`, the z-score is -0.0519.
The figure for `CCOC(=O)c1nn(Cc2ccccn2)c2c1CN(Cc1ccc(NC(C)=O)s1)CC2` is -0.809; for `CO/N=C(\C(=O)N[C@@H]1C(=O)N2C(C(=O)OC(C)OC(C)=O)=C(COC(N)=O)CS[C@H]12)c1ccco1` (stereo partly specified) it is 0.525; for `C/C=C/C1=C(C(=O)O)N2C(=O)[C@@H](NC(=O)[C@H](N)c3ccc(O)cc3)[C@H]2SC1` it is -0.679.
Take `Cc1cc(=O)c(C(=O)N[C@@H](C(=O)N[C@@H]2C(=O)N3C(C(=O)O)=C(CSc4nnnn4C)CS[C@H]23)c2ccc(O)cc2)c[nH]1`: the z-score was 0.177.
The figure for `COc1ccc(C[C@@H]2c3cc(OC)c(OC)cc3CC[N@+]2(C)CCC(=O)OCCCCCOC(=O)CC[N@@+]2(C)CCc3cc(OC)c(OC)cc3[C@H]2Cc2ccc(OC)c(OC)c2)cc1OC` is -1.09; for `COC(=O)c1c(NC(=O)c2ccco2)c2cc(NC3CCOCC3)cnc2n1C` it is -0.622.
As for `CN1C[C@H](C(=O)N[C@]2(C)O[C@@]3(O)[C@@H]4CCCN4C(=O)[C@H](Cc4ccccc4)N3C2=O)CC2c3cccc4[nH]cc(c34)C[C@H]21` (mixture of isomers), the figure is 0.0487; as for `CO[C@H]1/C=C/O[C@@]2(C)Oc3c(C)c(O)c4c(O)c(c(/C=N/N5CCN(C6CCCC6)CC5)c(O)c4c3C2=O)NC(=O)/C(C)=C\C=C\[C@H](C)[C@H](O)[C@@H](C)[C@@H](O)[C@@H](C)[C@H](OC(C)=O)[C@@H]1C`, 0.699.
As for `COC(=O)c1c(NC(C)=O)c2cc(NC3CCOCC3)cnc2n1CCc1ccc(OC)cc1`, the z-score is -0.209.
As for `C#C[C@]1(OC(C)=O)CC[C@H]2[C@@H]3CCC4=CC(=NO)CC[C@@H]4[C@H]3CC[C@@]21CC`, the figure is 0.995; as for `CC[C@H]1OC(=O)C[C@@H](O)[C@H](C)[C@@H](O[C@@H]2O[C@H](C)[C@@H](O[C@H]3CC(C)(O)[C@@H](O)[C@H](C)O3)[C@H](N(C)C)[C@H]2O)[C@@H](CC=O)C[C@@H](C)C(=O)/C=C/C(C)=C/[C@@H]1CO[C@@H]1O[C@H](C)[C@@H](O)[C@@H](OC)[C@H]1OC` (stereo partly specified), 0.259.
As to `Nc1nc(CC(=O)Nc2ccc(CCNC[C@H](O)c3ccccc3)cc2)cs1`, the z-score is 0.235.
As for `C[N+]1(C)[C@@H]2CC(OC(=O)C(CO)c3ccccc3)C[C@H]1[C@@H]1O[C@@H]12` (stereo partly specified), the figure is -0.282; as for `CN1[C@@H]2CC[C@@H]1CC(OC(=O)C(CO)c1ccccc1)C2` (stereo partly specified), 0.0633; as for `CC(=O)OCC(=O)[C@@]1(O)CC[C@H]2[C@@H]3CCC4=CC(=O)CC[C@]4(C)C3(F)[C@@H](O)C[C@@]21C` (stereo partly specified), -0.171.
